The panel holds about 83,000 compounds, 20% with a hit somewhere; the sample as a whole holds those more often.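 In brief: 96-well plates, 48 h treatment, single concentration, percent growth endpoint.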 A number with no mark means an inactive call. Activity calls are given as the source filed them. Rule for the calls: active = growth percent below 10; inactive = the rest.
What was measured:
Experiment in all cases: NCI-60 one-dose screen, 48 h (100 = growth as untreated, 0 = no growth, -100 = all killed)
Conditions in all cases: 10 µM
NCI-H23 lung = test system: NCI-H23 lung
NCI-H226 lung = test system: NCI-H226 lung
NCI-H322M lung = test system: NCI-H322M lung
HOP-62 NSCLC = test system: HOP-62 NSCLC
NCI-H460 lung = test system: NCI-H460 lung
NCI-H522 lung = test system: NCI-H522 lung
A549/ATCC NSCLC = test system: A549/ATCC NSCLC
786-0 renal = test system: 786-0 renal
COLO 205 colon = test system: COLO 205 colon
DU-145 prostate = test system: DU-145 prostate
K-562 leukemia = test system: K-562 leukemia
MALME-3M melanoma = test system: MALME-3M melanoma
MDA-MB-231 breast = test system: MDA-MB-231 breast
RXF 393 renal = test system: RXF 393 renal
SF-268 CNS = test system: SF-268 CNS
SF-295 CNS = test system: SF-295 CNS
SF-539 CNS = test system: SF-539 CNS
UACC-257 melanoma = test system: UACC-257 melanoma
M14 melanoma = test system: M14 melanoma
HCT-15 colon = test system: HCT-15 colon

Row | SMILES | growth (NCI-H23 lung) | growth (NCI-H226 lung) | growth (NCI-H322M lung) | growth (HOP-62 NSCLC) | growth (NCI-H460 lung) | growth (NCI-H522 lung) | growth (A549/ATCC NSCLC) | growth (786-0 renal) | growth (COLO 205 colon) | growth (DU-145 prostate) | growth (K-562 leukemia) | growth (MALME-3M melanoma) | growth (MDA-MB-231 breast) | growth (RXF 393 renal) | growth (SF-268 CNS) | growth (SF-295 CNS) | growth (SF-539 CNS) | growth (UACC-257 melanoma) | growth (M14 melanoma) | growth (HCT-15 colon)
1 | C#Cc1ccc(-n2c(/C=C/c3ccc(Cl)c(F)c3)nc3ncccc3c2=O)cc1 | 18.3% | -74.5% (active) | -25% (active) | -57.6% (active) | -25.8% (active) | -66.7% (active) | -8.32% (active) | 7.88% (active) | -90.2% (active) | 3.49% (active) | -8.5% (active) | -60.4% (active) | -29.8% (active) | -76.2% (active) | -61.9% (active) | -60.1% (active) | 1.03% (active) | -65.1% (active) | -9.7% (active) | 2.43% (active)
2 | COc1ccc(OC)c(/C=C/c2nc(SC)n(-c3ccc(Cl)cc3)n2)c1 | 59.7% | 70.9% | 73.3% | 90.3% | 85.2% | 81.6% | 64.8% | 86.8% | 78.1% | 93.9% | 30.7% | 44.8% | 91.7% | 59.7% | 91.7% | 46.8% | 88.5% | 87.3% | 60% | 58.9%
3 | O=C(Nc1cccc(-n2cc(-c3ccncc3)c(-c3ccc(O)c(Cl)c3)n2)c1)Nc1cccc(C(F)(F)F)c1 | -5.75% (active) | 57.5% | -10.3% (active) | -3.45% (active) | -4.53% (active) | -6.25% (active) | -6.05% (active) | 14.9% | 22.7% | 12.8% | 2.72% (active) | -24.1% (active) | -22.1% (active) | -11.7% (active) | 9.04% (active) | -12.6% (active) | -8.84% (active) | -19% (active) | -8.16% (active) | 14.9%
4 | COc1cc(NC(=O)c2sc3nc4c(cc3c2N)C(O)CCC4)cc(OC)c1 (stereo not given) | 99.3% | 97.1% | 88.7% | 65.8% | 104% | 69% | 86.1% | 97.3% | 105% | 108% | 27.9% | 77.6% | 88.9% | 90.4% | 103% | 87.5% | 87.7% | 89.2% | 75.4% | 60.1%
5 | COc1cc2nc(Nc3cccc(NC(C)=O)c3)nc(N)c2cc1OC | 135% | 90.9% | 120% | 94.4% | 110% | 93.2% | 105% | 94.7% | 109% | 90.2% | 103% | 101% | 86.9% | 94.1% | 92.3% | 131% | 101% | 98.3% | 107% | 93.8%
6 | COc1cc(NC(=O)CCSc2nc3ccc(Cl)cc3c(=O)n2Cc2ccccc2)cc(OC)c1OC | 93.5% | 31.1% | 83.1% | 57.2% | 81.8% | -9.19% (active) | 59.3% | 93.2% | 107% | 108% | 67.1% | 84.3% | 51.2% | 57.2% | 95.1% | 66.2% | 26.8% | 61% | 75.2% | 72.5%
7 | c1ccc2c(-c3nc(N4CCOCC4)c4c5c(sc4n3)CCCCCC5)cccc2c1 | 107% | 93.8% | 110% | 101% | 104% | 91.2% | 97.7% | 103% | 114% | 119% | 115% | 97% | 96.7% | 95.9% | 102% | 98.1% | 98.9% | 110% | 110% | 100%
8 | O=C1/C(=C/c2ccc([N+](=O)[O-])o2)Oc2ccccc21 | -8.25% (active) | 23.9% | 91.6% | 62.2% | 31.8% | -79.6% (active) | 62.5% | -38.5% (active) | -66% (active) | -8.6% (active) | 1.24% (active) | -40.6% (active) | -17.3% (active) | -74.9% (active) | -10.8% (active) | 79.2% | -40.7% (active) | -8.85% (active) | 13.8% | 1.63% (active)
9 | COc1cc2cc3c(nc2cc1OC)CCN3Cc1ccc(NC(=O)Nc2ccc(F)cc2F)cc1 | 71.5% | 79.4% | 84.8% | 105% | 97.6% | 63% | 69.4% | 70.4% | 90.9% | 91.2% | 61.5% | 93.2% | 89% | 88.6% | 94.9% | 76.9% | 97.8% | 77.3% | 81.8% | 78.8%
10 | COc1ccc2c(c1)O/C(=C\c1ncc([N+](=O)[O-])n1C)C2=O | -7.25% (active) | -42.3% (active) | 2.34% (active) | -20% (active) | -30.6% (active) | -48.8% (active) | -23.9% (active) | -13.4% (active) | -49.2% (active) | -19.2% (active) | 1.57% (active) | -65.6% (active) | -10.3% (active) | -72% (active) | -17.6% (active) | -34.6% (active) | -60.9% (active) | -57% (active) | -54.6% (active) | 2.5% (active)
11 | CCCCCCNC(=O)Oc1ccc(/C(=C(/CC)Cc2ccccc2)c2ccc(OCCN3CCCCC3)cc2)cc1 | 91% | 88.6% | 91.4% | 86.6% | 73.4% | 77.9% | 76.7% | 78.6% | 51.4% | 96.6% | 24% | 93.1% | 83.6% | 73.8% | 80.9% | 114% | 91.9% | 86.1% | 94.7% | 39%
12 | Cc1cc(=O)n2nnc3c4ccccc4ccc3n12 | 94% | 59.8% | 96.3% | 70% | 83.9% | 87.9% | 60.2% | 89.8% | 8.79% (active) | 98.8% | 24.7% | 81.2% | 71.4% | 98% | 84% | 104% | 82.3% | 81.1% | 92.4% | 51.4%
13 | O=C(Nc1cccc(Cl)c1)Nc1nccs1 | 94.7% | 99.6% | 92.6% | 94.6% | 98.9% | 7.88% (active) | 28.6% | 95.6% | 126% | 114% | 85.8% | 93.5% | 93.2% | 103% | 107% | 97.6% | 88.4% | -10.8% (active) | 89.3% | 86.2%
14 | COc1ccc(Nc2ncnc3c2c(SC)nn3-c2ccccc2)cc1 | 89.8% | 85.5% | 82.4% | 96.7% | 99.4% | 61.3% | 86% | 93.9% | 111% | 101% | 94% | 93% | 93.4% | 81.3% | 95.1% | 88.7% | 99.3% | 106% | 94.4% | 89.2%
15 | Cc1cccc2c1O/C(=C\c1ccc([N+](=O)[O-])o1)C2=O | -39.8% (active) | -57.8% (active) | 37.9% | -25.6% (active) | -58.5% (active) | -77.4% (active) | -12.2% (active) | -39.5% (active) | -84.3% (active) | -62.7% (active) | -44.2% (active) | -32.4% (active) | -47.3% (active) | -80.8% (active) | -39.8% (active) | 31.1% | -59.2% (active) | -65% (active) | -54.1% (active) | -55.2% (active)
16 | Cc1ccc(NC(=O)Nc2c(Cl)cccc2Cl)cn1 | 109% | 140% | 119% | 107% | 106% | -10.6% (active) | 57.3% | 113% | 135% | 123% | 47.7% | 109% | 95.4% | 77.3% | 116% | 117% | 97.7% | 99.6% | 96.1% | 100%

From PubChem BioAssay (NCI)
